From PubChem BioAssay (EPA / NIEHS)
Activity calls are given as the source filed them. How the source made its calls: active means hit-call score of the fitted dose curve at least 0.9, where 1 is the maximum; inactive means score below 0.9.

Experiments:
Settings in all cases: mRNA level, 48 h; actives raise or lower the signal
[1] = read-out: matrix metalloproteinase-3 (MMP3), MMP3 (gene 4314); experiment: LTEA_HepaRG_MMP3: Life Technologies and Expression Analysis (LTEA) Assay for matrix metalloproteinase-3 (MMP3) using HepaRG (AID 2283519)
Protocol: LTEA_HepaRG is a cell based, multiplexed-readout assay that uses HepaRG, a human liver cell line, with measurements taken at 48 hours after chemical dosing on a 96-well plate.LTEA_HepaRG_MMP3 is one of 102 assay component(s) measured in the LTEA HepaRG cell culture assay. It is a marker of Fibrosis.Data from the assay component LTEA_HepaRG_MMP3 was analyzed into 1 endpoint. This assay endpoint, LTEA_HepaRG_MMP3, was analyzed with bidirectional fitting relative to DMSO as the negative control and baseline of activity. Using a type of inducible reporter, measures of mRNA induction for gain or loss-of-signal activity can be used to understand regulation of transcription factor activity. To generalize the intended target to other relatable targets, this assay endpoint is annotated to the protease intended target family, where the subfamily is matrix metalloproteinase.
A total of 1060 chemcials from the ToxCast library were tested in eight-point concentration-response experiments. Cell culture and cytotoxicity assays were conducted at Thermo Fisher Scientific's Custom Services facility (Madison, WI). […] Fluidigm's 96.96 Dynamic ArrayTM (Fluidigm, Amsterdam, the Netherlands) technology was used for gene expression analyses by quantitative reverse transcription polymerase chain reaction (qRT-PCR, performed by Quintiles/Expression Analysis, Durham, NC)89. […]

[2] = read-out: Paternally Expressed 10 (PEG10), PEG10 (gene 23089); experiment: LTEA_HepaRG_PEG10: Life Technologies and Expression Analysis (LTEA) Assay for Paternally Expressed 10 (PEG10) using HepaRG (AID 2283520)
Summary of the method: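 qRT-PCR read-out: PEG10 mRNA normalised to three housekeeping genes, fitted bidirectionally against 0.5% DMSO vehicle. HepaRG cells received test chemicals for 48 h in serum-free induction medium, 8 points, top 100 uM, half-log steps.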

[3] = read-out: Protein phosphatase 2A (PPP2R4), PTPA (gene 5524); experiment: LTEA_HepaRG_PPP2R4: Life Technologies and Expression Analysis (LTEA) Assay for Protein phosphatase 2A (PPP2R4) using HepaRG (AID 2283522)
Summary of the method: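 HepaRG, 48 h exposure, 8-pt half-log series from 100 uM, 0.5% DMSO vehicle, duplicates. Readout: PPP2R4 mRNA, Fluidigm qRT-PCR, housekeeping-normalized. Bidirectional curve fit vs DMSO baseline.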

[4] = read-out: Phosphatase and tensin (PTEN), PTEN (gene 5728); experiment: LTEA_HepaRG_PTEN: Life Technologies and Expression Analysis (LTEA) Assay for Phosphatase and tensin (PTEN) using HepaRG (AID 2283523)
Summary of the method: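 Expression of PTEN is quantified in the human liver line HepaRG following two days of dosing (top concentration 100 uM, half-log dilutions, 0.5% DMSO). Values derive from bidirectional curve fitting relative to DMSO controls.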

[5] = read-out: solute carrier (SLC22A1), SLC22A1 (gene 6580); experiment: LTEA_HepaRG_SLC22A1: Life Technologies and Expression Analysis (LTEA) Assay for solute carrier (SLC22A1) using HepaRG (AID 2283524)
Summary of the method: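 Transcript induction or suppression of SLC22A1 in human HepaRG cultures is scored after 48 h chemical treatment, with DMSO (0.5%) as baseline for bidirectional fitting. Concentrations span eight half-log points topping at 100 uM.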

[6] = read-out: Pyruvate Dehydrogenase Kinase 4 (PDK4), PDK4 (gene 5166); experiment: LTEA_HepaRG_PDK4: Life Technologies and Expression Analysis (LTEA) Assay for Pyruvate Dehydrogenase Kinase 4 (PDK4) using HepaRG (AID 2283525)
Summary of the method: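 Eight-point, half-log concentration series (max 100 uM, 0.5% DMSO) applied to differentiated HepaRG cells for 48 h in duplicate. Endpoint: PDK4 mRNA induction or repression by qRT-PCR against DMSO baseline.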

[7] = read-out: NAD(P)H dehydrogenase [quinone] 1 (NQO1), NQO1 (gene 1728); experiment: LTEA_HepaRG_NQO1: Life Technologies and Expression Analysis (LTEA) Assay for NAD(P)H dehydrogenase [quinone] 1 (NQO1) using HepaRG (AID 2283526)
Summary of the method: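 qRT-PCR read-out (Fluidigm TaqMan), normalized to three housekeeping genes, after 48 h chemical exposure of HepaRG cells. Concentrations: eight points, top 100 uM, half-log steps, 0.5% DMSO vehicle. Gain or loss of signal fitted relative to DMSO.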

[8] = read-out: Nuclear factor erythroid 2-related factor 2 (Homo sapiens) (UniProt Q16236); experiment: LTEA_HepaRG_NFE2L2: Life Technologies and Expression Analysis (LTEA) Assay for Nuclear factor erythroid 2-related factor 2 (NFE2L2) Transcription Factor using HepaRG (AID 2283527);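 further: TaqMan qRT-PCR transcript level normalised to ACTB GAPDH and POLR2A housekeeping genes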
Summary of the method: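 Human liver HepaRG line treated in duplicate for 48 h with an eight-point series topping at 100 uM. Gene expression of NFE2L2 by qRT-PCR, bidirectionally fitted against the vehicle control.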

[9] = read-out: succinate dehydrogenase complex iron sulfur subunit B (SDHB), SDHB (gene 6390); experiment: LTEA_HepaRG_SDHB: Life Technologies and Expression Analysis (LTEA) Assay for succinate dehydrogenase complex iron sulfur subunit B (SDHB) using HepaRG (AID 2283528)
Summary of the method: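 HepaRG cells (~100,000/well, plated 48 h) exposed in duplicate for 48 h in serum-free induction medium to 8-point half-log series from 100 uM in 0.5% DMSO; mRNA by qRT-PCR normalised to ACTB, GAPDH, POLR2A; bidirectional fit versus DMSO.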

[10] = read-out: Signal transducer and activator of transcription 3 (Homo sapiens) (UniProt P40763); experiment: LTEA_HepaRG_STAT3: Life Technologies and Expression Analysis (LTEA) Assay for Signal transducer and activator of transcription (STAT3) using HepaRG (AID 2283529)
Summary of the method: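 In this transcriptional endpoint, HepaRG cultures receive test chemicals at up to 100 uM for 48 h, tested in duplicate. STAT3 mRNA is normalized to ACTB, GAPDH and POLR2A.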

Measured: outcome

Chain of Signal transducer and activator of transcription 3 (Homo sapiens) (P40763 whole entry, looked up): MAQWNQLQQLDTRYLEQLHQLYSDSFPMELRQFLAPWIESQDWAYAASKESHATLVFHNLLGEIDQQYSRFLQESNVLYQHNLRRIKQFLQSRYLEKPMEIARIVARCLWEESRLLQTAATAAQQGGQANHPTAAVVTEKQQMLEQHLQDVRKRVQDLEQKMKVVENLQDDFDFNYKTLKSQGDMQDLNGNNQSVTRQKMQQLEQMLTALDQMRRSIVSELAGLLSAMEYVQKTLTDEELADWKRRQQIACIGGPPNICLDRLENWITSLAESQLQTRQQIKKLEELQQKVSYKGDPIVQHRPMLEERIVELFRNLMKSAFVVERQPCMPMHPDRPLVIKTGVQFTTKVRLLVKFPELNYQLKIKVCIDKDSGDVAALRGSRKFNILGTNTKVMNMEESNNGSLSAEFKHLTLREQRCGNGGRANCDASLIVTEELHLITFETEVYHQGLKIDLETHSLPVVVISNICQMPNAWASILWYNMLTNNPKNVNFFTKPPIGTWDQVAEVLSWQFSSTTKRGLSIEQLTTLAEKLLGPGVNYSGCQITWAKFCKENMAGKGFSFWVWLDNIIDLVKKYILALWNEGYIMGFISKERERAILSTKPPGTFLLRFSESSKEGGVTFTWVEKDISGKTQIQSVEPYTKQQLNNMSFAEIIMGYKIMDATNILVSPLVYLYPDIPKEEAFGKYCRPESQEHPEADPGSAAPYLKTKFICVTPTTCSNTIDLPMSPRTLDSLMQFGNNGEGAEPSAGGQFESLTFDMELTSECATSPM
Chain of Nuclear factor erythroid 2-related factor 2 (Homo sapiens) (Q16236 whole entry, looked up): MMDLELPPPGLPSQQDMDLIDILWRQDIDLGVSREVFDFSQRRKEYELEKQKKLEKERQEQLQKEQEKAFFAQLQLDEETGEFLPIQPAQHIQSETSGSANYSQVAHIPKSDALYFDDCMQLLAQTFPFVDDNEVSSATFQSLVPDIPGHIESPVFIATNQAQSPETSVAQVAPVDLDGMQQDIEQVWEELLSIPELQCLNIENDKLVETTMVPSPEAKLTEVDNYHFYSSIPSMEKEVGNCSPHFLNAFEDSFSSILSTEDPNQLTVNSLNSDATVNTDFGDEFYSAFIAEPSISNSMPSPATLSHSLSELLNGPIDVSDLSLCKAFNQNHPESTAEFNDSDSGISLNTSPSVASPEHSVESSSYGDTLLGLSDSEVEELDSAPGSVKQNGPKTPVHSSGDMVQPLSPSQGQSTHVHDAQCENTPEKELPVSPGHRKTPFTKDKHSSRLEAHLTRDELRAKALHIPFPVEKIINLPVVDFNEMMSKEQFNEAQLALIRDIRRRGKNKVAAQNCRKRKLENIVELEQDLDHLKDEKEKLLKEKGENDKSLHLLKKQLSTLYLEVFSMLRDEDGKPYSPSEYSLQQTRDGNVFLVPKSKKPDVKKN

CS(=O)(=O)OCCCCOS(C)(=O)=O
inactive: [1] | [2] | [3] | [4] | [5] | [6] | [7] | [8] | [9] | [10]
